Screens from PubChem BioAssay.
HP1b binding inh – blocks HP1-beta chromodomain binding to methylated histone tails; 390,000 compounds, 0.56% hits; Potency, µM (highest dose often 114 µM), for the others: at the highest dose activity change, negative = inhibition, actives largely listed as inhibitors; AlphaScreen HP1-beta / biotin-H3K9me3 peptide binding; P83916; AID 540317; note: nearly all actives have a fitted effect of over 70% in size
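Compound inhibition of the preformed complex between 50 nM HP1-beta and 50 nM biotinylated H3K9me3 peptide was read by AlphaScreen. Buffer was PBS pH 7.4 with 0.01% Tween-20. Incubations ran 30 min at room temperature, with 10 ug/mL donor/acceptor beads.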
JMJD2A Tudor inh – JMJD2A Tudor domain (human) inhibition | O75164 | 390,000 compounds, 4.4% hits | Potency, µM (doses to about 114 µM), for inactives: at the highest dose activity change, negative = inhibition, usual class: inhibitors | AID 504339 | AlphaScreen JMJD2A-Tudor / H3K4me3 peptide binding; note: % is set by controls: 0 for no effect and ±100 for the full control effect; nearly all actives have a fitted effect of over 50% in size
Target sequence (O75164 whole entry, looked up, the tested form may be a part): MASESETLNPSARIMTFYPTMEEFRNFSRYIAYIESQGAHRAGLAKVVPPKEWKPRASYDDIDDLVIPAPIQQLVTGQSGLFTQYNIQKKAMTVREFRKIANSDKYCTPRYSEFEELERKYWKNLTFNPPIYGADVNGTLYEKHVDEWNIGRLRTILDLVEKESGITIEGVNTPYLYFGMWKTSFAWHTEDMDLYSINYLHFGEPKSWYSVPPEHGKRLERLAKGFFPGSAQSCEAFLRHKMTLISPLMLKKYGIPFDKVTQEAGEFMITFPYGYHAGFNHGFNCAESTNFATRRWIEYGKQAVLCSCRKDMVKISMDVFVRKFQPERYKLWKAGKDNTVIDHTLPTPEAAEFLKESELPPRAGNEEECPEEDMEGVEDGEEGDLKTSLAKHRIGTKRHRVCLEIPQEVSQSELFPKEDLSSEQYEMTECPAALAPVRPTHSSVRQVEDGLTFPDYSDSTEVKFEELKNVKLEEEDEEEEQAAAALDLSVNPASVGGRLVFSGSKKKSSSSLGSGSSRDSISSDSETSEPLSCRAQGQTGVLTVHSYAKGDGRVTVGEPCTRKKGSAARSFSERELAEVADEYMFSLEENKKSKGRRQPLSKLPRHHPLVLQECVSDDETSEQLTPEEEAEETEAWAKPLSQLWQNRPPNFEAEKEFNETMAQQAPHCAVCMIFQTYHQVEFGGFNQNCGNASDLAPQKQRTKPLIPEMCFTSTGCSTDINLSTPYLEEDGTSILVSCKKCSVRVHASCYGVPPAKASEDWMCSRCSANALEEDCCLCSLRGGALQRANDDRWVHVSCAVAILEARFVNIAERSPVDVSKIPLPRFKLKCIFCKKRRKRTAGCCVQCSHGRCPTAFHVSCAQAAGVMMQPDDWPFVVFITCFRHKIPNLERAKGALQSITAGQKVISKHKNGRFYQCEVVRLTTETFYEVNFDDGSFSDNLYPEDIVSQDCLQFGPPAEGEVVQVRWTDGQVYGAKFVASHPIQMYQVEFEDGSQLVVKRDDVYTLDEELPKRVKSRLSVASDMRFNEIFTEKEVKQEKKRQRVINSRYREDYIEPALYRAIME
G9a block – blocks human histone lysine methyltransferase G9a | Q96KQ7 | Potency, µM (titrated, usually from 102 µM), inactives show top-dose activity, negative = inhibition, most hits filed as inhibitors | G9a H3K9 monomethylation, AlphaScreen, 2 h | 350,000 compounds, 8.8% hits; note: % is set by controls: 0 for no effect and ±100 for the full control effect; nearly all actives have a fitted effect of over 75% in size
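Readings reflect AlphaScreen signal from monomethyl-H3K9 antibody detection. HMT at 20 nM; substrate b-H3K9 500 nM; cofactor SAM 20 uM; 2 h RT reaction; compounds tested as titrations in qHTS with 15 min preincubation.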
L3MBTL1 inh – inhibitors of human L3MBTL1 | AlphaScreen L3MBTL1–H3K9me1 peptide binding | Potency, µM (highest dose often 57.1 µM), for inactives: at the top dose activity, negative = inhibition, most hits filed as inhibitors | 230,000 compounds, 0.66% hits | AID 485360; note: % is set by controls: 0 for no effect and ±100 for the full control effect; nearly all actives have a fitted effect of over 60% in size
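Read-out is AlphaScreen signal from streptavidin donor and nickel chelate acceptor beads (10 ug/mL final each) bridging L3MBTL1 (50 nM) and biotinylated K9-monomethylated H3(1-15) peptide (75 nM), after 30 min compound exposure at room temperature.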
BAZ2B inh – blocks human BAZ2B. AlphaScreen BAZ2B-H3K14Ac peptide displacement. Potency, µM (series often up to 114 µM), for the others: top-dose activity change, negative = inhibition, most hits filed as inhibitors. 360,000 compounds, 4.4% hits. AID 504333; note: % is set by controls: 0 for no effect and ±100 for the full control effect; nearly all actives have a fitted effect of over 60% in size
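In this displacement format the biotinylated H3(5-23) peptide acetylated at Lys14 serves as ligand at 50 nM, with BAZ2B at 50 nM in PBS pH 7.4 containing 0.01% Tween-20. Donor and acceptor beads are 10 ug/mL final.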
* hit, by the source's call; ? = inconclusive; nt = not tested or not shown; [ ] = remark or other dose. The list is not random: actives were taken first. Their share in the collection is about 11%. Calls come from the whole dose curve; as a rule, active = well fitted inhibition curve with a large enough effect; inconclusive = small, poorly fitted or top-dose-only effect; inactive = no such curve, though single readings can be large or run the other way. Potency is the fitted concentration of half-maximal effect.

SMILES	HP1b binding inh	JMJD2A Tudor inh	G9a block	L3MBTL1 inh	BAZ2B inh
CC1=NN(c2nc(-c3ccc(C)cc3)cs2)C(=O)C1N=Nc1ccccc1O (centres undefined)	1.7%	?	nt	12.2%	?
Cc1ccc(NC(=O)Cc2ccc(-n3cccc3)cc2)c(C)c1	8.9%	-35.8%[57.1 µM]	1.4%	?	50.1µM*
O=C(NNC(=O)c1cccc(-n2cccc2)c1)c1ccc(F)cc1	-22.2%	?	0.9%[12.7 µM]	22.4µM*	39.8µM*
COc1ccc(OCc2ccc(-c3nc(C#N)c(N4CCC(C)CC4)o3)o2)cc1	?	?	3.55µM*	nt	3.55µM*
Nc1ccc(C(=O)Nc2ccc(Nc3ccncc3)cc2)cc1	13.5%	-24.6%	-7.8%	-16.6%	11.4%
Cc1ccc(/C=C/C(=O)Nc2cc(S(N)(=O)=O)ccc2O)cc1	?	-23.5%	8.91µM*	5.7%	-31.0%
COc1ccc(C(=O)Nc2nnc(SCc3cc(=O)n4cc(Cl)ccc4n3)s2)cc1	20.0%[57 µM]	-21.1%	-1.5%[59 µM]	nt	1.5%
O=c1c(NCCc2ccc(Cl)cc2)nccn1-c1ccccc1	30.5%	-16.9%	-8.4%[59 µM]	nt	-21.5%
O=C(Cc1ccc(-n2c(=S)[nH]c3ccccc3c2=O)cc1)N1CCC(N2CCCCC2)CC1	14.9%	-19.3%	50.1µM*	nt	?
CCOC(=O)C(O)(NC(=O)c1cccnc1)C(F)(F)F (centres undefined)	51.6%	8.2%	?	nt	-31.0%
CC[C@]12C(=O)N(C)C[C@H]([C@@H]3C(=O)N(Cc4ccccc4)C(=O)[C@@H]31)N2C(=O)c1ccc(F)cc1	53.7%	2.9%	nt	nt	nt
CSc1nsc(SC)c1C(=O)O	16.3%	-2.1%	44.7µM*	?	-4.2%
CC(CN1CCN(Cc2ccccc2)CC1)c1ccccc1 (centres undefined)	-8.1%	89.1µM*	22.3%[0.501 µM]	-3.4%[2.29 µM]	-7.5%
COc1ccc(CNC(=O)CN2CCN(c3cccc(C)c3C)CC2)cc1	56.3%	-14.4%	44.1%	nt	-1.2%
CCOC(=O)c1c(NC(=O)c2ccc(C)c(C)c2)sc2c1CCCCC2	48.7%	15.0%	16.2%[59 µM]	nt	9.4%
Cc1nnc(-c2cccc(Br)c2)c2cn(-c3cccc(Br)c3)nc12	23.2%	?	?	-4.1%	56.2µM*
CC1=NN(C(N)=S)C(=O)C1N=Nc1ccc(Br)cc1 (centres undefined)	13.8%	-27.2%	nt	14.4%	-11.4%
COc1ccc(-c2ccc(CO)o2)cc1N	15.7%	-18.9%[57.1 µM]	?	-24.5%	-38.2%
Cc1ccccc1Sc1ncccc1[N+](=O)[O-]	-37.6%	?	nt	nt	nt
Cc1ccc(S(=O)(=O)c2nc(-c3cccc(C)c3)oc2N2CCCCC2)cc1	7.9%	-20.3%	?	nt	-30.7%
CCOc1ccccc1CN1CCc2nc(N3CCN(C)CC3)ncc2C1	54.8%	-22.2%	-2.6%[12.7 µM]	nt	79.4µM*
COc1ccc(S(=O)(=O)N2CCC(c3cc(-c4cccc5ccccc45)n[nH]3)CC2)cc1	22.6%	-25.7%	nt	-6.2%	-5.6%
CC1C(=O)NN=C1C(=O)N/N=C\c1ccc(O)cc1O (centres undefined)	16.2%	39.8µM*	4.5%[59 µM]	28.2µM*	11.2µM*
COC(=O)c1ccccc1NC(=O)Cn1nc(C)c2nn(-c3ccc(Cl)cc3)c(C)c2c1=O	14.4%[57 µM]	-14.9%	3.6%[59 µM]	nt	3.5%
Cc1ccc2nc3c(cc2c1)CN(Cc1ccco1)C(=NCC1CCCO1)S3 (centres undefined)	?	56.2µM*	?	4.6%	-8.6%
SMILES	HP1b binding inh	JMJD2A Tudor inh	G9a block	L3MBTL1 inh	BAZ2B inh
CC[C@H](C)[C@H](NC(=O)[C@H](CCCN=C(N)N)NC(=O)[C@H](CCCN=C(N)N)NC(=O)[C@H](CC(C)C)NC(=O)[C@H](Cc1ccccc1)NC(=O)CNC(=O)CN)C(=O)N[C@@H](CCCN=C(N)N)C(=O)N1CCC[C@H]1C(=O)N[C@@H](CCCCN)C(=O)N[C@@H](CC(C)C)C(=O)N[C@@H](CCCCN)C(=O)O	nt	nt	12.0%[59 µM]	nt	nt
Oc1ccccc1Nc1nc(NCC2CCCO2)c2ccccc2n1 (centres undefined)	3.4%	-31.8%	50.1µM*	-4.7%	?
CCn1c(=O)c(C(=O)CN2CCN(S(=O)(=O)c3ccc(C)cc3C)CC2)c(N)n(Cc2ccccc2)c1=O	23.6%	-21.4%	44.7µM*	-5.5%	-30.6%
CC(=O)c1ccc(NC(=O)C2CCN(S(=O)(=O)c3cccc4cccnc34)CC2)cc1	30.8%	-22.8%	50.1µM*	-16.3%	-4.0%
CCc1cccc(C)c1NC(=O)C1CCN(S(=O)(=O)Cc2ccccc2)CC1	1.1%	-19.9%	-43.2%[59 µM]	nt	-13.3%
CCCc1nnc(SCc2ccc(OC)cc2)n1N	?	14.1µM*	-26.7%[12.7 µM]	nt	3.8%
COc1ccc(/C=N/NC(=O)CN2CCSCC2)cc1C	?	3.55µM*	?	-4.6%	50.1µM*
CCN(CC)CCP(=O)(c1ccccc1)c1ccccc1	14.1%	-14.5%	-2.1%[12.7 µM]	nt	12.2%
CCc1ccc(-n2c(=O)c3sc4ccccc4c3n(Cc3cccc(F)c3)c2=O)cc1	47.2%	-5.0%	5.6%[59 µM]	nt	5.5%
Cc1cccc(CSc2nc3c(c(=O)[nH]2)C(c2cccc(O)c2)CC(=O)N3)c1 (centres undefined)	2.8%	?	?	nt	-34.7%
Cc1ccc(-n2nnnc2CNC(=O)c2ccc(F)cc2)cc1C	25.7%[57 µM]	-17.2%	5.0%[59 µM]	nt	7.8%
CC(C)(C)c1ccc(-c2nnc(SCC(=O)NC3CCS(=O)(=O)C3)n2N)cc1 (centres undefined)	9.1%	-24.1%	20µM*	nt	nt
Cc1cc(C)n(C)c(=O)c1C#N	24.6%	-2.8%	-10.2%	0.2%	-34.9%
O=C(CN1C(=O)NC2(CCc3ccccc32)C1=O)Nc1ccc(Br)cc1F (centres undefined)	31.9%	-16.8%	4.7%[12.7 µM]	-3.2%	0.7%
Nc1ccc(C(=O)Nc2ccccc2C(=O)O)cc1	12.8%	-8.1%	39.8µM*	nt	-35.2%
COc1ccc(NC(=O)NC(C(F)(F)F)C(F)(F)F)cc1	30.8%	2.0%	-28.5%[12.7 µM]	nt	5.1%
COc1ccc(CN=Cc2[nH]c3ccc(Br)c(Cl)c3c2O)cc1	?	?	3.98µM*	-9.3%	44.7µM*
CN(C)c1ccc(O)c2c1C[C@H]1C[C@H]3[C@@H](N(C)C)C(=O)C(C(N)=O)=C(O)[C@]3(O)C(=O)C1=C2O	nt	nt	8.91µM*	nt	nt
O=C(O)c1cccnc1SCc1cn2cc(Br)ccc2n1	4.5%	-22.6%[11.4 µM]	50.1µM*	-1.5%	?
Cc1cc(C(=O)NNC(=O)c2c(-c3c(Cl)cccc3Cl)noc2C)no1	29.8%	-8.3%	20.7%	nt	-11.4%
CCOC(=O)c1cc2c(=O)n3ccccc3nc2n(CCCOC)c1=NC(=O)c1cccnc1	nt	nt	10µM*	?	10.1%
CCN(CC)c1ccc(N=Nc2ncn[nH]2)cc1	10.4%	?	1µM*	-10.1%	nt
CCOC(=O)C1Nc2ccc(C(F)(F)F)cc2C2c3ccccc3CC12 (centres undefined)	46.6%	-7.0%	nt	nt	nt
O=C(N/N=C/c1ccc(OCc2ccccc2)cc1)c1ccncc1	72.2%	-9.5%	-17.3%	-8.9%	-18.2%
COc1ccc(-c2ccc(NCCN3CCOCC3)nn2)cc1OC	30.4%	-8.6%	nt	9.2%	7.3%
Cc1ccccc1CNC(=O)c1ccc2c(c1)c(C)c(C)n2C	-20.1%	?	?	nt	39.8µM*
COc1ccc(C(C)=O)cc1Cn1c(=O)cc(C)[nH]c1=O	56.9%	0.0%	6.4%	nt	0.4%
